A selection: hits, their analogues and other compounds. The true share with any hit is near 1.6%.
Fam108B inh = mouse Fam108B serine hydrolase inhibitors, primary screen, counter-screen for RBBP9 inhibitor project, biochemical, fluorescence polarization; AID 1947, 2009; hit rate 0.33% among 300,000; inhibition, % at 9.51 µM; recombinant Fam108B, FP-Rh probe fluorescence polarization;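 active = inhibition above the screen mean inhibition plus 3 SD, computed separately per campaign, cut at about 18% in these data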;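 also: inhibitors lower polarization as less probe binds the enzyme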
MEX-5 binding = MEX-5 zinc finger RNA-binding disruptors – biochemical, C. elegans, fluorescence polarization, MLPCN library, primary screen; Zinc finger protein mex-5 (Caenorhabditis elegans), Q9XUB2; activity score (negative = inhibition of binding), % at 10 µM; MEX-5/FITC-TCR2 RNA binding; hits give low values; AID 1832, 2009; hit rate 0.38% among 300,000;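 active = inhibition past about -25% in most replicates, and total fluorescence under double the plate's negative control median, limit read from the data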;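 also: 0% = DMSO and -100% = 5 µM competing unlabeled TCR2 RNA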
PME-1 primary = PME-1 inhibitors via competitive probe labeling, primary screen, biochemical, fluorescence polarization, FP-Rh probe, HTS | AID 2130, 2009 | inhibition, % at 5.9 µM | Protein phosphatase methylesterase 1 (Homo sapiens), Q9Y570 | hit rate 0.53% among 320,000 | recombinant PME-1;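 active = inhibition above the campaign mean of all compounds plus 3 SD, cut at about 26% in these data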;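 also: competitive labeling of PME-1 active site by serine hydrolase directed probe; 0% = PME-1 with DMSO and 100% = wells lacking PME-1 enzyme; inhibitors block probe labeling so polarization falls and inhibition rises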
Target sequence (Q9Y570 whole entry, looked up): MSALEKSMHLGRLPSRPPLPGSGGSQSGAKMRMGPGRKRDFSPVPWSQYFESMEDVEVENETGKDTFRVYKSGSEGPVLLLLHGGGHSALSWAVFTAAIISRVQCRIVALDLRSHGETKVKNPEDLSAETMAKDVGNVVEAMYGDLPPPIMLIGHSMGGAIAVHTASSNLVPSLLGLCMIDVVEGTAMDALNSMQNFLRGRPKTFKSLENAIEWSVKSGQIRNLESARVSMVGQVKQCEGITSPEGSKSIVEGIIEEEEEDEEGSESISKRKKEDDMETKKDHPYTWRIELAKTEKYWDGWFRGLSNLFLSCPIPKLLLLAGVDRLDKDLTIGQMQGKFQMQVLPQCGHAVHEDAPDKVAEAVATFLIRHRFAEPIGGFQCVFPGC
LYPLA1 inh = LYPLA1 inhibitors, primary screen, counter-screen for PME1 inhibitor project, biochemical, fluorescence polarization, FP-Rh probe ABPP | inhibition, % at 5.9 µM | recombinant LYPLA1 | hit rate 0.16% among 320,000 | Acyl-protein thioesterase 1 (Homo sapiens), O75608;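 active = inhibition above the mean of all tested compounds plus 3 SD, set per campaign, cut at about 14% in these data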;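 also: inhibitors block serine hydrolase probe labeling of LYPLA1 so polarization falls; 0% = enzyme with DMSO and 100% = wells lacking LYPLA1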
Target sequence (O75608 whole entry, looked up): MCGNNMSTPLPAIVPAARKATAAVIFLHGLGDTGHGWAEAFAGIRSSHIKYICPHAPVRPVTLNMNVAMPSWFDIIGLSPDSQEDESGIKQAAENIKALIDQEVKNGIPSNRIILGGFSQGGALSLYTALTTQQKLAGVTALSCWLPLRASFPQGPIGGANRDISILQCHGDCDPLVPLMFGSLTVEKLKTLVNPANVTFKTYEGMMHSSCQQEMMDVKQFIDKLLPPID
LYPLA2 counter = LYPLA2 inhibitors, primary screen, counter-screen for PME1 inhibitor project, biochemical, fluorescence polarization, FP-Rh probe ABPP; Acyl-protein thioesterase 2 (Homo sapiens), O95372; inhibition, % at 5.9 µM; recombinant LYPLA2; hit rate 0.38% among 320,000;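 active = inhibition above the screen-wide mean plus 3 SD, limit set per campaign, cut at about 26% in these data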;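 also: 0% = LYPLA2 with DMSO and 100% = wells lacking LYPLA2 enzyme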
PREPL inh = PREPL enzyme inhibitors, primary screen, biochemical, fluorescence polarization | hit rate 0.68% among 320,000 | Prolyl endopeptidase-like (Homo sapiens), Q4J6C6 | recombinant PREPL, fluorescence polarization activity-based probe | inhibition, % at 5.96 µM;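 also: 0% = enzyme with DMSO and 100% = wells lacking enzyme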
PREPL confirm = human PREPL enzyme inhibitors, confirmation, biochemical, fluorescence polarization. shares compounds with PREPL inh. inhibition, % at 5.96 µM. hit rate 67% among 2,000. recombinant PREPL, fluorescence polarization activity probe;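 also: 0% = protein with DMSO and 100% = wells lacking protein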
Active calls of the source: *; x = no result shown. Rule as the data show it, unless noted: active = inhibition above about 43%; inactive = the rest.

SMILES | Fam108B inh | MEX-5 binding | PME-1 primary | LYPLA1 inh | LYPLA2 counter | PREPL inh | PREPL confirm
N#C/C(=C\c1cccnc1)c1nc2ccccc2[nH]1 | 1 | -3 | 5 | -2 | -2 | 56* | 13
O=C(Nc1cccnc1)c1ccc(COc2ccccc2Br)cc1 | -7 | -2 | -8 | -11 | -12 | -25 | x
N=C1/C(=C\c2ccc(OC(=O)c3ccccc3)cc2)C(=O)N=C2SC(N3CCOCC3)=NN12 | 10 | -9 | 2 | -1 | 9 | 61* | 42
CCOC(=O)N1CCN(Cc2ccc3ccccc3c2)CC1 | x | -1 | x | x | x | x | x
CCN1C(=O)[C@@H]2[C@@H](c3ccc(-c4ccc(OC)cc4)cc3)N3CCC[C@@]3(C(=O)OC)[C@@H]2C1=O | 0 | 0 | -4 | 0 | -5 | 5 | x
Cc1ccc(-c2csc(=Nc3cccnc3)n2CCCn2ccnc2)cc1C | 0 | -7 | -1 | -1 | -1 | 47* | 57*
COC(=O)/C=C1\C(=O)N(c2nc3ccc(OC)cc3s2)C(=S)N1c1ccc(F)cc1 | 1 | -1 | 4 | -1 | -1 | 6 | x
CC(=O)N1CCN(c2ccc(NCc3ccc4c(c3)OCO4)cc2)CC1 | 2 | -1 | 2 | 0 | 6 | 72* | 12
Cc1cc(=O)[nH]c(SCC(=O)Nc2ccc(S(N)(=O)=O)cc2)n1 | 5 | 0 | 0 | 1 | 4 | 6 | x
CCOc1ccc(CCNC(=O)c2ccc3c(=O)[nH]c4c(C(=O)NC(C)C)sc(=S)n4c3c2)cc1 | 11 | -5 | 10 | 0 | 10 | 55* | 79*
CN1CCN(C(=O)C2=C[C@@H](c3ccc4c(c3)OCO4)C[C@@H](OCc3ccc(CO)cc3)O2)CC1 | -5 | 0 | 1 | -1 | -2 | 45* | 54*
Cc1ccc(NC(=O)CCCN2C(=O)/C(=C/C=C/c3ccccc3)SC2=S)cc1 | -21 | 1 | -44 | -21 | -28 | 5 | x
Cc1ccc(C(=O)OCC(=O)Nc2cc(S(=O)(=O)N3CCOCC3)ccc2C)cc1 | 0 | 0 | 8 | -1 | 0 | 6 | x
Cc1ccc(Nc2nnc(SC/C(O)=C(\C#N)c3nc4ccccc4[nH]3)s2)c(C)c1 | 18 | -2 | 64* | -8 | -4 | 49* | 41
CC(C)CN(C(=O)COC(=O)C1CC1)c1c(N)n(Cc2ccccc2)c(=O)[nH]c1=O | 3 | -1 | 1 | 5 | 2 | 19 | x
O=C(c1ccccc1)N1CCN(c2ccc(NCc3ccc4c(c3)OCO4)cc2)CC1 | 0 | -3 | 2 | 4 | 20 | 74* | 53*
O=C(NNC(=O)c1ccco1)c1cccc(Br)c1 | 1 | 0 | 3 | 5 | 13 | 2 | x
CN1CCN(c2ccc(NC(=O)COc3ccccc3Cl)cc2)CC1 | 4 | 5 | 5 | 3 | 7 | 44* | 42
O=C(COc1cccc(Cl)c1)Nc1ccc(N2CCOCC2)cc1 | 1 | -1 | 0 | 4 | 2 | 46* | 47*
CN1CCN(c2nc3c(c(=O)n(C)c(=O)n3C)n2CCSc2nc3ccccc3s2)CC1 | -4 | x | 8 | -3 | 0 | 45* | 34
Cc1cc(Cl)ccc1NC(=O)CCC(=O)N/N=C/c1cc([N+](=O)[O-])ccc1O | -1 | -2 | 4 | -1 | 1 | 2 | x
O=C(N[C@@H](Cc1ccccc1)c1nc2ccccc2[nH]1)c1cc([N+](=O)[O-])ccc1Cl | -5 | 1 | -5 | -4 | -1 | 0 | x
CCC(NC(=O)c1cc(COc2ccc(Cl)cc2OC)on1)c1ccncc1 (stereo not drawn) | -3 | 2 | 3 | 0 | -2 | -7 | x
O=C(CCn1c(=O)oc2cc(Cl)ccc21)Nc1ccc(N2CCOCC2)cc1 | 2 | -1 | 2 | 2 | 5 | 49* | 49*
COc1ccccc1-c1nnc2sc(-c3ccc(N(C)C)cc3)nn12 | 6 | x | 13 | 3 | 4 | 52* | 48*
SMILES | Fam108B inh | MEX-5 binding | PME-1 primary | LYPLA1 inh | LYPLA2 counter | PREPL inh | PREPL confirm
Nc1c(C(=O)NCc2ccco2)c2nc3ccccc3nc2n1CCc1ccc(F)cc1 | 7 | -2 | 8 | -6 | -7 | 53* | 42
COc1ccc(COCC(O)CN2CCC(CN3C(=O)c4cccc5cccc(c45)C3=O)CC2)cc1OC (stereo not drawn) | 0 | -2 | 3 | 3 | 5 | 24 | x
O=C(CCN1CCOCC1)NCC1COc2ccccc2O1 (stereo not drawn) | -2 | -2 | 2 | 1 | -1 | 6 | x
Oc1c(Br)cc(Br)cc1/C=N/Nc1ccc(Cl)nn1 | 5 | 4 | 1 | 0 | 2 | 2 | x
Cc1ccc(/C=C/C(=O)Nc2ccc(N(C)C)cc2)o1 | 0 | 2 | 0 | -1 | -3 | 48* | 42
Cc1cc(C(=O)NCC(c2cccs2)N2CCOCC2)ccc1[N+](=O)[O-] (stereo not drawn) | 1 | 2 | -6 | 2 | 5 | 3 | x
CNC(=O)N(O)C1N(/N=C/c2ccc(C)cc2)C(=S)SC1(C)C (stereo not drawn) | 1 | 0 | -2 | -1 | -2 | 4 | x
O=C(COc1ccc(F)c(Cl)c1)Nc1ccc(N2CCOCC2)cc1 | x | x | x | x | x | 56* | 55*
COc1cc(O)c(C(CC(=O)N2CCN(c3ccccc3)CC2)c2ccc(N(C)C)cc2)c(OC)c1 (stereo not drawn) | 7 | -1 | -2 | -2 | -3 | 54* | 48*
N#Cc1cc(S(=O)(=O)c2ccc(Cl)cc2)c(N)[nH]c1=O | -6 | 0 | 1 | -3 | -6 | -3 | x
Cc1cc[n+](CC(=O)c2ccccc2)c2ccccc12 | -2 | -1 | 5 | 3 | 1 | 60* | 21
CCOc1ccc(NC(=O)COC(=O)C23CC4CC(CC(C4)C2)C3)c([N+](=O)[O-])c1 | -2 | -1 | 2 | -4 | 6 | 5 | x
CCOC(=O)Nc1ccc(S(=O)(=O)Nc2onc(C)c2C)cc1 | 9 | -2 | 0 | 2 | 3 | 23 | x
COc1cc(C(=O)NC(=S)Nc2ccc(N3CCCC3)cc2)cc(OC)c1OC | 7 | 0 | 4 | -1 | 3 | 69* | 46*
CCCCCNc1nc(N2CCCC2)c2c(c1C#N)CCN(C)C2 | 4 | -2 | 6 | -1 | 1 | 55* | 57*
CC(C)[C@H](CN(N=O)[C@@H](Cc1ccccc1)CN(C)N=O)N(CCc1ccccc1)N=O | 5 | -1 | 2 | -2 | -6 | -2 | x
